Test results as given in PubChem BioAssay (EPA / NIEHS).
Inconclusive results are not listed. Active and inactive are the calls of the source. How the source made its calls: active means hit-call score of the fitted dose curve at least 0.9, where 1 is the maximum; inconclusive means response in the unintended direction; inactive means score below 0.9.

Biological target: Estrogen receptor (Homo sapiens) (UniProt P03372)
Test: OT_ER_ERaERa_1440: Odyssey Thera (OT) 24-hour HEK293T Protein-Complementation Assay for Estrogen Receptor-alpha/-alpha Homodimer (AID 2283349);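 further: hits raise fluorescence above DMSO for agonists and antagonists alike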
Method in brief: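 HEK293T, stable ERα LBD (aa 310-547) homodimer PCA; 24 h compound exposure; mean fluorescence intensity (nuclear for agonists, nuclear plus cytoplasmic for antagonists) vs vehicle; positive fitting direction, DMSO baseline.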

Chain of Estrogen receptor (Homo sapiens) (P03372 whole entry, looked up, the tested form may be a part): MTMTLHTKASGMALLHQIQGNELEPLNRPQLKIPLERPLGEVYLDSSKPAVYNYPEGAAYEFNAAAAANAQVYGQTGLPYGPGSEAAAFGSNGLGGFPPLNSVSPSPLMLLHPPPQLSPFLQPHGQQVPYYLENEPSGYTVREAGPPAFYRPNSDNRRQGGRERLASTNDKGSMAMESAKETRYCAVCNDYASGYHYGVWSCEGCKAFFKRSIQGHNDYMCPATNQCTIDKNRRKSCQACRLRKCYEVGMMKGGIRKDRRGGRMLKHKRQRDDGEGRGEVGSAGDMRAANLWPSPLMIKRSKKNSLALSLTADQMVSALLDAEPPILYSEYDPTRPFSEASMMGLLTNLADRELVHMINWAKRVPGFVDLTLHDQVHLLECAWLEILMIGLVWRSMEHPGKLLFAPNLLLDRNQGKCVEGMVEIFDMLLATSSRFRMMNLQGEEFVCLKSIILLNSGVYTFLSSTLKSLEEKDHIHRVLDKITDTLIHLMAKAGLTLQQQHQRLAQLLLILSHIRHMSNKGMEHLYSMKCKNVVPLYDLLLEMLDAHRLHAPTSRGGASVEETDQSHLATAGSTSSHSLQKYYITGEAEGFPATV

Row | Compound | AC50 | outcome
1 | CN(C)c1ccc(C(=N)c2ccc(N(C)C)cc2)cc1 | 33.4 µM (active) | 
2 | OC1CCCCCCCCCCC1 |  | inactive
3 | CCCCC/C=C\C/C=C\CCCCCCCC(=O)OC |  | inactive
4 | Oc1ccc(Cl)cc1Cc1cc(Cl)ccc1O | 11.9 µM (active) | 
5 | CN(C)c1ccc(N=Nc2ccccc2C(=O)O)cc1 |  | inactive
6 | Cc1ccc(N/N=c2\c(=O)cc/c(=N/Nc3ccc(S(=O)(=O)O)cc3)c2=O)c(C)c1 |  | inactive
7 | O=c1cc(-c2ccccc2)oc2ccccc12 |  | inactive
8 | CC/C=C\C/C=C\C/C=C\CCCCCCCC(=O)O |  | inactive
9 | C1=Cc2ccccc2C1 |  | inactive
10 | CC(C)c1ccc2c(C(C)C)cc(C(C)C)c(S(=O)(=O)O)c2c1 |  | inactive
11 | CCCCCCCC[N+](C)(CCCCCCCC)CCCCCCCC |  | inactive
12 | CCCCCCCCCCCCCOP(=O)(O)O |  | inactive

Biological target: Estrogen receptor (Homo sapiens) (UniProt P03372)
Test: OT_ER_ERaERa_0480: Odyssey Thera (OT) 8-hour HEK293T Protein-Complementation Assay for Estrogen Receptor-alpha/-alpha Homodimer (AID 2283351);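 further: rise in fluorescence from reassembled reporter fragments on ERα LBD homodimer in nucleus or whole cell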
Method in brief: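 Measures ERα LBD (aa 310-547) homodimer complementation in stably transfected HEK293T at 8 h post-dose, with fluorescence intensity quantified on a laser scanning cytometer relative to DMSO controls.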

Row | Compound | AC50 | outcome
13 | CN(C)c1ccc(C(=N)c2ccc(N(C)C)cc2)cc1 | 59.1 µM (active) | 
14 | OC1CCCCCCCCCCC1 |  | inactive
15 | CCCCC/C=C\C/C=C\CCCCCCCC(=O)OC |  | inactive
16 | Oc1ccc(Cl)cc1Cc1cc(Cl)ccc1O |  | inactive
17 | CN(C)c1ccc(N=Nc2ccccc2C(=O)O)cc1 |  | inactive
18 | Cc1ccc(N/N=c2\c(=O)cc/c(=N/Nc3ccc(S(=O)(=O)O)cc3)c2=O)c(C)c1 |  | inactive
19 | O=c1cc(-c2ccccc2)oc2ccccc12 |  | inactive
20 | CC/C=C\C/C=C\C/C=C\CCCCCCCC(=O)O |  | inactive
21 | C1=Cc2ccccc2C1 |  | inactive
22 | CC(C)c1ccc2c(C(C)C)cc(C(C)C)c(S(=O)(=O)O)c2c1 |  | inactive
23 | CCCCCCCC[N+](C)(CCCCCCCC)CCCCCCCC |  | inactive
24 | CCCCCCCCCCCCCOP(=O)(O)O |  | inactive
25 | O=S(=O)(O)c1ccccc1C=Cc1ccc(-c2ccc(C=Cc3ccccc3S(=O)(=O)O)cc2)cc1 |  | inactive

Biological target: Estrogen receptor (Homo sapiens) + Estrogen receptor beta (Homo sapiens) (UniProt P03372+Q92731)
Sequence (P03372 whole entry, looked up): as the sequence (P03372 whole entry, looked up, the tested form may be a part) above
Sequence (Q92731 whole entry, looked up): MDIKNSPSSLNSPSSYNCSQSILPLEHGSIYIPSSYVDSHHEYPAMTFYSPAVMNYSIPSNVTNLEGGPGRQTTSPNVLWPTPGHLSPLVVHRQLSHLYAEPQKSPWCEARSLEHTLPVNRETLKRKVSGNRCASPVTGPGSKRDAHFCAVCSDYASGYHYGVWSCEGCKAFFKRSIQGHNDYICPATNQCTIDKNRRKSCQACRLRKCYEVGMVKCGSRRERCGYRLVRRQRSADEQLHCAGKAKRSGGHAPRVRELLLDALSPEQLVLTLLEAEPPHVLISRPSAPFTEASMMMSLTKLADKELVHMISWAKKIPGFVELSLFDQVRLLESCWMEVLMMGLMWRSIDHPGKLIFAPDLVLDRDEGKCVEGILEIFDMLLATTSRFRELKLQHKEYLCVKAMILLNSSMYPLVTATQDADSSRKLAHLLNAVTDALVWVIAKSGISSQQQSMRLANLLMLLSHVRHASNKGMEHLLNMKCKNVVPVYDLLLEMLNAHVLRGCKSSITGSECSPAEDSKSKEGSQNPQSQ
Test: OT_ER_ERaERb_0480: Odyssey Thera (OT) 8-hour HEK293T Protein-Complementation Assay for Estrogen Receptor-alpha/-beta Heterodimer (AID 2283352)
Method in brief: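 Human HEK293T cells were treated for 8 hours and receptor heterodimerisation was detected through reconstitution of a fluorescent reporter split between ER-alpha and ER-beta ligand-binding domains. Activity was analysed as gain of signal against DMSO.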

Row | Compound | outcome | AC50
26 | CN(C)c1ccc(C(=N)c2ccc(N(C)C)cc2)cc1 | inactive | 
27 | CCCCC/C=C\C/C=C\CCCCCCCC(=O)OC | inactive | 
28 | Oc1ccc(Cl)cc1Cc1cc(Cl)ccc1O |  | 11.9 µM (active)
29 | Cc1ccc(N/N=c2\c(=O)cc/c(=N/Nc3ccc(S(=O)(=O)O)cc3)c2=O)c(C)c1 | inactive | 
30 | O=c1cc(-c2ccccc2)oc2ccccc12 | inactive | 
31 | CC/C=C\C/C=C\C/C=C\CCCCCCCC(=O)O | inactive | 
32 | CCCCCCCC[N+](C)(CCCCCCCC)CCCCCCCC | inactive | 
33 | CCCCCCCCCCCCCOP(=O)(O)O | inactive | 
34 | O=S(=O)(O)c1ccccc1C=Cc1ccc(-c2ccc(C=Cc3ccccc3S(=O)(=O)O)cc2)cc1 | inactive | 
